The panel holds about 83,000 compounds, 20% with a hit somewhere; the sample as a whole holds those more often.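 Assay: single dose, 48 h. Readout: percent growth (0 = no net growth; negative = cell death). Active: <10.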 Active and inactive are the calls of the source.
Legend:
Assay in all cases: NCI-60 one-dose screen, 48 h (100 = growth as untreated, 0 = no growth, -100 = all killed)
Settings in all cases: 10 µM unless noted
NCI-H23 lung = tested on: NCI-H23 lung
NCI-H226 lung = tested on: NCI-H226 lung
NCI-H322M lung = tested on: NCI-H322M lung
HOP-62 NSCLC = tested on: HOP-62 NSCLC
NCI-H460 lung = tested on: NCI-H460 lung
HOP-92 NSCLC = tested on: HOP-92 NSCLC
NCI-H522 lung = tested on: NCI-H522 lung
A549/ATCC NSCLC = tested on: A549/ATCC NSCLC
786-0 renal = tested on: 786-0 renal
COLO 205 colon = tested on: COLO 205 colon

Measured: growth

Cc1ccsc1[C@H]1c2[nH]c3ccccc3c2C[C@H]2C(=O)N(CCCCCCC(=O)NO)CC(=O)N12
inactive: NCI-H23 lung 89.6% | NCI-H226 lung 97.3% | NCI-H322M lung 81.1% | HOP-62 NSCLC 101% | NCI-H460 lung 78.4% | HOP-92 NSCLC 92.6% | NCI-H522 lung 58.8% | A549/ATCC NSCLC 99.3% | 786-0 renal 99.1%

COc1ccc(C(C)=C(c2ccc(OCCN3CCCCCC3)cc2)c2ccc(OCCN3CCCCCC3)cc2)cc1
active: NCI-H23 lung -40.3% | NCI-H226 lung -46.1% | NCI-H322M lung -11.7% | HOP-62 NSCLC -52.4% | NCI-H460 lung -57.2% | HOP-92 NSCLC -8.87% | NCI-H522 lung -52% | A549/ATCC NSCLC -35.9% | 786-0 renal -93.9%

C[C@]12CC[C@H]3[C@@H](CC=C4C[C@@H](O)CC[C@@]43C)[C@@H]1CC[C@@H]2[C@](C)(O)CCc1cccnc1
inactive: NCI-H23 lung 52.5% | NCI-H226 lung 73.4% | NCI-H322M lung 79.5% | HOP-62 NSCLC 61.3% | NCI-H460 lung 63.5% | HOP-92 NSCLC 66.8% | NCI-H522 lung 36.6% | A549/ATCC NSCLC 70.1% | 786-0 renal 80.8% | COLO 205 colon 70.8%

Cc1csc(/N=C(N)/N=C(\N)c2cccc(Br)c2)n1
inactive: NCI-H23 lung 89.1% | NCI-H226 lung 88.9% | NCI-H322M lung 95.6% | HOP-62 NSCLC 85.3% | NCI-H460 lung 98.1% | HOP-92 NSCLC 69.9% | NCI-H522 lung 80% | A549/ATCC NSCLC 101% | 786-0 renal 97.3%

COc1cc(/C=C2/C(=O)Nc3ccc(Cl)cc32)ccc1OCc1ccc(Cl)cc1
inactive: NCI-H23 lung 81.2% | NCI-H226 lung 95.7% | NCI-H322M lung 89.3% | HOP-62 NSCLC 92.1% | NCI-H460 lung 70.5% | HOP-92 NSCLC 88.3% | NCI-H522 lung 87.9% | A549/ATCC NSCLC 84.9% | 786-0 renal 100% | COLO 205 colon 93.4%

COc1ccc2[nH]cc(-c3nc(N)nnc3-c3cn(C)c4ccc(Br)cc34)c2c1
inactive: NCI-H23 lung 43.9% | NCI-H226 lung 34.7% | NCI-H322M lung 53.7% | HOP-62 NSCLC 38.9% | NCI-H460 lung 15.1% | HOP-92 NSCLC 44% | A549/ATCC NSCLC 35.6% | 786-0 renal 24.1%
active: NCI-H522 lung 7.41%

CN1CCN(Cc2ccc(NC(=O)c3cncc(C#Cc4cnc5ccc(OC6CCOCC6)nn45)c3)cc2C(F)(F)F)CC1
active: NCI-H23 lung -58.7% | NCI-H226 lung -58.4% | NCI-H322M lung -44.7% | HOP-62 NSCLC -77.4% | NCI-H460 lung -77.9% | HOP-92 NSCLC -31.8% | NCI-H522 lung -75.5% | A549/ATCC NSCLC -77.3% | 786-0 renal -89.1%

CCOC(=O)c1c(NC(=O)c2ccc(C(F)(F)F)cc2)sc2c(CN3CCN(C)CC3)c(O)ccc12
inactive: NCI-H23 lung 56.4% | NCI-H322M lung 10.2% | HOP-92 NSCLC 24.2%
active: NCI-H226 lung -6.63% | HOP-62 NSCLC -78.6% | NCI-H460 lung -70.7% | NCI-H522 lung -21.3% | A549/ATCC NSCLC -74.8% | 786-0 renal -93.6%

CS(=O)(=O)c1ccc(/C(=N/N=C(N)N)c2ccc(F)cc2)cc1
inactive: NCI-H23 lung 88.3% | NCI-H226 lung 91% | NCI-H322M lung 119% | HOP-62 NSCLC 95.7% | NCI-H460 lung 92.7% | HOP-92 NSCLC 94.4% | NCI-H522 lung 81.2% | A549/ATCC NSCLC 80.8% | 786-0 renal 76.9%

CCN(CC)c1ccc(/C=N/NC(=O)c2ccc(S(N)(=O)=O)cc2)c(O)c1
active: NCI-H460 lung 4.16% | 786-0 renal 4.11%
inactive: NCI-H23 lung 20.7% | NCI-H226 lung 43.1% | NCI-H322M lung 22.1% | HOP-62 NSCLC 11.6% | HOP-92 NSCLC 53.1% | NCI-H522 lung 15.1% | A549/ATCC NSCLC 16%

COc1cc(/C=N\NC(=O)c2ccc3nc(-c4ccc(Br)cc4)[nH]c3c2)cc(OC)c1OC
inactive: NCI-H23 lung 40.2% | NCI-H226 lung 48.7% | NCI-H322M lung 76.8% | HOP-62 NSCLC 72.6% | NCI-H460 lung 42.3% | HOP-92 NSCLC 34.4% | NCI-H522 lung 45.4% | A549/ATCC NSCLC 72.5% | 786-0 renal 38.4%

N#Cc1c(-c2ccc(Br)cc2)cc(-c2c[nH]c3ccccc23)nc1N
inactive: NCI-H23 lung 51.3% | NCI-H226 lung 60% | NCI-H322M lung 67.6% | HOP-62 NSCLC 42.5% | NCI-H460 lung 16.7% | HOP-92 NSCLC 43.6% | NCI-H522 lung 11% | A549/ATCC NSCLC 42.1% | 786-0 renal 79.7%

CC(C)=CCC[C@](C)(O)[C@H]1CC[C@]2(C)[C@@H]1CC[C@@H]1[C@@]3(C)CC[C@H](N)C(C)(C)[C@@H]3CC[C@]12C
inactive: NCI-H23 lung 76.5% | NCI-H226 lung 93.1% | NCI-H322M lung 111% | HOP-62 NSCLC 97.9% | NCI-H460 lung 27.4% | HOP-92 NSCLC 76.3% | NCI-H522 lung 96.8% | A549/ATCC NSCLC 67.3% | 786-0 renal 61.9%

CCCCSC1=C(Cl)CN(c2ccc(Cl)cc2)C1=O
inactive: NCI-H23 lung 102% | NCI-H226 lung 96.1% | NCI-H322M lung 107% | HOP-62 NSCLC 106% | NCI-H460 lung 93.4% | HOP-92 NSCLC 96.6% | A549/ATCC NSCLC 102% | 786-0 renal 99.2%
active: NCI-H522 lung -4.15%

Cc1ccc(C(=O)Nc2ccc(CNCCN3CCOCC3)c(C(F)(F)F)c2)cc1C#Cc1cnc2cccnn12
active: HOP-92 NSCLC -11.9% | NCI-H522 lung 4.82%
inactive: NCI-H23 lung 21.5% | NCI-H226 lung 20.5% | NCI-H322M lung 47.9% | HOP-62 NSCLC 15.4% | NCI-H460 lung 18.9% | A549/ATCC NSCLC 19.2% | 786-0 renal 14.2%

CCN(CC)CCOc1ccc(C(=C(C)Cc2ccc(OC)cc2)c2ccc(OCCN(CC)CC)cc2)cc1
inactive: NCI-H23 lung 82.6% | NCI-H226 lung 81.3% | NCI-H322M lung 81.5% | HOP-62 NSCLC 62.6% | NCI-H460 lung 38.4% | HOP-92 NSCLC 19.9% | NCI-H522 lung 76.8% | A549/ATCC NSCLC 52.6% | 786-0 renal 60.5%

Cc1ccc(C)c(NC2=C(Cl)C(=O)c3nc(C)ccc3C2=O)c1
inactive: NCI-H226 lung 10.5% | NCI-H322M lung 24.2% | NCI-H460 lung 48.9% | A549/ATCC NSCLC 31%
active: NCI-H23 lung -38% | HOP-62 NSCLC 7.19% | HOP-92 NSCLC -13.8% | NCI-H522 lung -35.9% | 786-0 renal 4.67%

C#CCOc1ccccc1C(OC(=O)c1ccccc1)C(=O)NC(C)(C)C(C)(C)C (stereo unspecified)
inactive: NCI-H23 lung 82.4% | NCI-H226 lung 82.1% | NCI-H322M lung 90.4% | HOP-62 NSCLC 88.4% | NCI-H460 lung 89.7% | HOP-92 NSCLC 71% | NCI-H522 lung 73.4% | A549/ATCC NSCLC 74% | 786-0 renal 84.7%

CCNC(=O)Oc1ccc(/C(=C(/C)c2ccc(OC)cc2)c2ccc(OCCN3CCCCCC3)cc2)cc1
inactive: NCI-H23 lung 52.8% | NCI-H226 lung 87.4% | NCI-H322M lung 80.9% | HOP-62 NSCLC 31.9% | NCI-H460 lung 16.7% | HOP-92 NSCLC 49.5% | NCI-H522 lung 93.1% | A549/ATCC NSCLC 54.4% | 786-0 renal 35.5%

CC[C@]12CC(C(=O)OC)=C3Nc4ccccc4[C@@]34CCN(C14)[C@@H]1c3cc4c(cc3O[C@@H]1[C@H]2O)NC1=C(C(=O)OC)C[C@@]2(CC)C3N(CC[C@@]143)C[C@H]1O[C@H]12 (stereo partly specified)
inactive: NCI-H23 lung 10.2% | NCI-H226 lung 18.9% | NCI-H322M lung 28.8% | HOP-62 NSCLC 29% | NCI-H460 lung 15.3% | A549/ATCC NSCLC 21.9% | 786-0 renal 23.2%
active: HOP-92 NSCLC -2.19% | NCI-H522 lung 1.97%

O=[N+]([O-])c1ccc(NC(=S)NNC(=S)Nc2ccc(F)cc2)cc1
inactive: NCI-H23 lung 89.6% | NCI-H226 lung 94.2% | NCI-H322M lung 76.9% | HOP-62 NSCLC 97% | NCI-H460 lung 90.9% | HOP-92 NSCLC 72.9% | NCI-H522 lung 70.1% | A549/ATCC NSCLC 88.2% | 786-0 renal 97.3%

CCNC(=O)Oc1ccc(/C(=C(/C)c2ccc(Cl)cc2)c2ccc(OCCN3CCCCCC3)cc2)cc1
inactive: NCI-H23 lung 22.1% | NCI-H226 lung 80.9% | NCI-H322M lung 75.9% | HOP-92 NSCLC 60% | NCI-H522 lung 82.4% | A549/ATCC NSCLC 43.9% | 786-0 renal 22.5%
active: HOP-62 NSCLC -19.9% | NCI-H460 lung -62.3%

CN1CCN(Cc2ccc(NC(=O)c3cncc(C#Cc4cnc5ccc(N)nn45)c3)cc2C(F)(F)F)CC1
active: NCI-H23 lung 4.35% | HOP-62 NSCLC -1.79% | HOP-92 NSCLC -22.7%
inactive: NCI-H226 lung 17.2% | NCI-H322M lung 12.4% | NCI-H460 lung 14.9% | NCI-H522 lung 12.5% | A549/ATCC NSCLC 38.2% | 786-0 renal 50.1%

CC(=O)C1=C(C)NC(NNc2ccccc2)=NC1c1ccc([N+](=O)[O-])cc1 (stereo unspecified)
inactive: NCI-H23 lung 95.3% | NCI-H226 lung 96.7% | NCI-H322M lung 84.6% | HOP-62 NSCLC 113% | NCI-H460 lung 99.9% | HOP-92 NSCLC 99.7% | NCI-H522 lung 76.9% | A549/ATCC NSCLC 88.1% | 786-0 renal 97.8%

C=C(C)[C@@H]1CC[C@]2(C(=O)NC3CCCCC3)CC[C@]3(C)[C@H](CC[C@@H]4[C@@]5(C)CC[C@H](N)C(C)(C)[C@@H]5CC[C@]43C)[C@@H]12
inactive: NCI-H23 lung 106% | NCI-H226 lung 94.2% | NCI-H322M lung 108% | HOP-62 NSCLC 104% | NCI-H460 lung 98.7% | HOP-92 NSCLC 73.1% | NCI-H522 lung 93.2% | A549/ATCC NSCLC 91.9% | 786-0 renal 84.6% | COLO 205 colon 52.9%

COc1ccc2[nH]cc(-c3nn4cc(-c5ccncc5)nc4s3)c2c1
inactive: NCI-H23 lung 70.2% | NCI-H226 lung 76.5% | NCI-H322M lung 78.2% | HOP-62 NSCLC 69.9% | NCI-H460 lung 51.3% | HOP-92 NSCLC 28.9% | NCI-H522 lung 51% | A549/ATCC NSCLC 74.6% | 786-0 renal 79.8%

COc1ccc(/C(=N\NC(N)=S)c2ccc(Cl)cc2)cc1OC
inactive: NCI-H23 lung 27.4% | NCI-H226 lung 51.6% | NCI-H322M lung 53.6% | HOP-62 NSCLC 27.5% | NCI-H460 lung 12% | HOP-92 NSCLC 48.6% | A549/ATCC NSCLC 42.4% | 786-0 renal 42.1%
active: NCI-H522 lung -10%

NS(=O)(=O)c1cccc(Nc2nc(SCC(=O)c3ccc(Cl)cc3)nc3c2CCC3)c1
inactive: NCI-H23 lung 75.1% | NCI-H226 lung 87.7% | NCI-H322M lung 97.1% | HOP-62 NSCLC 76.3% | NCI-H460 lung 97.6% | HOP-92 NSCLC 63.3% | NCI-H522 lung 95.6% | A549/ATCC NSCLC 91.7% | 786-0 renal 82.5% | COLO 205 colon 109%

— PubChem BioAssay (NCI)
